Results: PubChem BioAssay AID1159580 (chemical genetic matrix, 2015)
The campaign covered roughly 5,500 compounds. About 2,000 (36%) were called active. Not shown: some 18% with an inconclusive outcome. Cut-off read from the data, not from the text of the source: active = normalized growth mostly below about 0.91 (no sharp cut-off); inconclusive = no clear call, values can overlap the other calls; inactive = mostly above about 0.92. This is one part of the list.

Experiment: chemical genetic growth profiling, strain panel (AID 1159580);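 note: tested at 20 µM; growth read once vehicle control cultures reached saturation at 30 °C; 1 = growth at the plate median or of vehicle wells; lower values mean less growth of the strain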
Details: growth OD
[1] = S. cerevisiae deletion strains, locus YDL101C, strain DUN1, stronger effect = lower value
[2] = S. cerevisiae deletion strains, locus YHR030C, strain SLT2, stronger effect = lower value

Measured: normalized growth

CC(C)(C)c1cc(-c2cc(C(F)(F)F)[nH]n2)c2c(c1)C(C)(C)CC2
inactive: S. cerevisiae deletion strains, locus YAL013W, strain DEP1, stronger effect = lower value 0.976 | S. cerevisiae deletion strains, locus YBR229C, strain ROT2, stronger effect = lower value 1 | S. cerevisiae deletion strains, locus YCL061C, strain MRC1, stronger effect = lower value 0.995 | [1] 1 | S. cerevisiae deletion strains, locus YDR150W, strain NUM1, stronger effect = lower value 0.874 | S. cerevisiae deletion strains, locus YEL061C, strain CIN8, stronger effect = lower value 1 | S. cerevisiae deletion strains, locus YGR078C, strain PAC10, stronger effect = lower value 1 | [2] 1.09 | S. cerevisiae deletion strains, locus YHR087W, strain rtc3, stronger effect = lower value 0.989 | S. cerevisiae deletion strains, locus YJR043C, strain POL32, stronger effect = lower value 0.982 | S. cerevisiae deletion strains, locus YJR075W, strain HOC1, stronger effect = lower value 0.966 | S. cerevisiae deletion strains, locus YLR039C, strain RIC1, stronger effect = lower value 0.897 | S. cerevisiae deletion strains, locus YLR058C, strain SHM2 (second series), stronger effect = lower value 1.01 | S. cerevisiae deletion strains, locus YLR085C, strain ARP6, stronger effect = lower value 1.03 | S. cerevisiae deletion strains, locus YLR262C, strain YPT6, stronger effect = lower value 0.891 | S. cerevisiae deletion strains, locus YML094W, strain GIM5, stronger effect = lower value 0.998 | S. cerevisiae deletion strains, locus YMR219W, strain ESC1, stronger effect = lower value 1 | S. cerevisiae deletion strains, locus YMR263W, strain SAP30, stronger effect = lower value 0.974 | S. cerevisiae deletion strains, locus YMR307W, strain GAS1, stronger effect = lower value 0.998 | S. cerevisiae deletion strains, locus YNL153C, strain GIM3, stronger effect = lower value 0.997 | S. cerevisiae deletion strains, locus YNL298W, strain CLA4 (second series), stronger effect = lower value 1.01 | S. cerevisiae deletion strains, locus YNL322C, strain KRE1, stronger effect = lower value 0.993 | S. cerevisiae deletion strains, locus YNR030W, strain Alg12, stronger effect = lower value 0.99 | S. cerevisiae deletion strains, locus YPL055C, strain LGE1, stronger effect = lower value 0.985 | S. cerevisiae deletion strains, locus YPL241C, strain CIN2, stronger effect = lower value 1 | S. cerevisiae deletion strains, locus YPR135W, strain CTF4, stronger effect = lower value 0.881 | S. cerevisiae strains, strain wild type, stronger effect = lower value 1.01

FC(F)(F)c1cc(-c2ccc(Cl)cc2)n[nH]1
active: [2] 0.763 | S. cerevisiae deletion strains, locus YLR113W, strain HOG1, stronger effect = lower value 0.701 | S. cerevisiae deletion strains, locus YPL256C, strain CLN2, stronger effect = lower value 0.677
inactive: S. cerevisiae deletion strains, locus YAR019C, strain CDC15, stronger effect = lower value 0.908 | S. cerevisiae deletion strains, locus YBL105C, strain PKC1, stronger effect = lower value 0.923 | S. cerevisiae deletion strains, locus YBR135W, strain CKS1, stronger effect = lower value 0.916 | S. cerevisiae deletion strains, locus YBR136W, strain MEC1, stronger effect = lower value 0.918 | S. cerevisiae deletion strains, locus YBR160W, strain CDC28, stronger effect = lower value 0.922 | S. cerevisiae deletion strains, locus YDL017W, strain CDC7, stronger effect = lower value 0.931 | S. cerevisiae deletion strains, locus YDL028C, strain MPS1, stronger effect = lower value 0.918 | [1] 0.926 | S. cerevisiae deletion strains, locus YDL108W, strain KIN28, stronger effect = lower value 0.925 | S. cerevisiae deletion strains, locus YDL132W, strain cdc53, stronger effect = lower value 0.917 | S. cerevisiae deletion strains, locus YDL214C, strain PRR2, stronger effect = lower value 0.826 | S. cerevisiae deletion strains, locus YDR052C, strain DBF4, stronger effect = lower value 0.927 | S. cerevisiae deletion strains, locus YDR054C, strain cdc34, stronger effect = lower value 0.904 | S. cerevisiae deletion strains, locus YDR226W, strain ADK1, stronger effect = lower value 0.921 | S. cerevisiae deletion strains, locus YDR477W, strain SNF1, stronger effect = lower value 0.848 | S. cerevisiae deletion strains, locus YER123W, strain YCK3, stronger effect = lower value 0.789 | S. cerevisiae deletion strains, locus YER133W, strain GLC7, stronger effect = lower value 0.779 | S. cerevisiae deletion strains, locus YFL009W, strain cdc4, stronger effect = lower value 0.908 | S. cerevisiae deletion strains, locus YFL029C, strain CAK1, stronger effect = lower value 0.906 | S. cerevisiae deletion strains, locus YFR003C, strain YPI1, stronger effect = lower value 0.92 | S. cerevisiae deletion strains, locus YFR019W, strain FAB1, stronger effect = lower value 0.901 | S. cerevisiae deletion strains, locus YFR028C, strain CDC14, stronger effect = lower value 0.909 | S. cerevisiae deletion strains, locus YGR040W, strain KSS1, stronger effect = lower value 0.813 | S. cerevisiae deletion strains, locus YGR052W, strain FMP48, stronger effect = lower value 0.834 | S. cerevisiae deletion strains, locus YGR092W, strain DBF2, stronger effect = lower value 0.807 | S. cerevisiae deletion strains, locus YHR079C, strain IRE1, stronger effect = lower value 0.803 | S. cerevisiae deletion strains, locus YHR082C, strain KSP1, stronger effect = lower value 0.826 | S. cerevisiae deletion strains, locus YHR205W, strain SCH9, stronger effect = lower value 0.842 | S. cerevisiae deletion strains, locus YIL147C, strain SLN1, stronger effect = lower value 0.921 | S. cerevisiae deletion strains, locus YJL095W, strain BCK1, stronger effect = lower value 0.74 | S. cerevisiae deletion strains, locus YJL128C, strain PBS2, stronger effect = lower value 0.882 | S. cerevisiae deletion strains, locus YJL157C, strain FAR1, stronger effect = lower value 0.813 | S. cerevisiae deletion strains, locus YJR016C, strain ILV3, stronger effect = lower value 0.915 | S. cerevisiae deletion strains, locus YJR066W, strain TOR1 (second series), stronger effect = lower value 0.948 | S. cerevisiae deletion strains, locus YJR066W, strain TOR1, stronger effect = lower value 0.763 | S. cerevisiae deletion strains, locus YKL048C, strain ELM1, stronger effect = lower value 0.857 | S. cerevisiae deletion strains, locus YKL067W, strain YNK1, stronger effect = lower value 0.84 | S. cerevisiae deletion strains, locus YKL101W, strain HSL1, stronger effect = lower value 0.836 | S. cerevisiae deletion strains, locus YKL193C, strain SDS22, stronger effect = lower value 0.902 | S. cerevisiae deletion strains, locus YKL203C, strain TOR2, stronger effect = lower value 0.819 | S. cerevisiae deletion strains, locus YLR133W, strain CKI1, stronger effect = lower value 0.843 | S. cerevisiae deletion strains, locus YLR403W, strain SFP1, stronger effect = lower value 0.74 | S. cerevisiae deletion strains, locus YML070W, strain DAK1, stronger effect = lower value 0.789 | S. cerevisiae deletion strains, locus YMR001C, strain CDC5, stronger effect = lower value 0.911 | S. cerevisiae deletion strains, locus YMR205C, strain PFK2 (second series), stronger effect = lower value 0.846 | S. cerevisiae deletion strains, locus YMR277W, strain FCP1, stronger effect = lower value 0.915 | S. cerevisiae deletion strains, locus YNL006W, strain LST8, stronger effect = lower value 0.935 | S. cerevisiae deletion strains, locus YNL020C, strain ARK1, stronger effect = lower value 0.841 | S. cerevisiae deletion strains, locus YNL161W, strain CBK1, stronger effect = lower value 0.913 | S. cerevisiae deletion strains, locus YNL183C, strain NPR1, stronger effect = lower value 0.756 | S. cerevisiae deletion strains, locus YNL207W, strain RIO2, stronger effect = lower value 0.897 | S. cerevisiae deletion strains, locus YNL222W, strain SSU72, stronger effect = lower value 0.91 | S. cerevisiae deletion strains, locus YNL307C, strain MCK1 (second series), stronger effect = lower value 0.853 | S. cerevisiae deletion strains, locus YOL078W, strain AVO1, stronger effect = lower value 0.903 | S. cerevisiae deletion strains, locus YOL136C, strain PFK27, stronger effect = lower value 0.803 | S. cerevisiae deletion strains, locus YOR061W, strain CKA2, stronger effect = lower value 0.869 | S. cerevisiae deletion strains, locus YOR119C, strain RIO1, stronger effect = lower value 0.826 | S. cerevisiae deletion strains, locus YOR231W, strain MKK1, stronger effect = lower value 0.747 | S. cerevisiae deletion strains, locus YOR329C, strain SCD5, stronger effect = lower value 0.912 | S. cerevisiae deletion strains, locus YPL031C, strain PHO85, stronger effect = lower value 0.824 | S. cerevisiae deletion strains, locus YPL153C, strain RAD53, stronger effect = lower value 0.829 | S. cerevisiae deletion strains, locus YPL204W, strain HRR25, stronger effect = lower value 0.798 | S. cerevisiae deletion strains, locus YPL209C, strain IPL1, stronger effect = lower value 0.916 | S. cerevisiae deletion strains, locus YPR025C, strain CCL1, stronger effect = lower value 0.917 | S. cerevisiae deletion strains, locus YPR106W, strain ISR1, stronger effect = lower value 0.901 | S. cerevisiae deletion strains, locus YPR111W, strain DBF20, stronger effect = lower value 0.892 | S. cerevisiae deletion strains, strain NNK1, stronger effect = lower value 0.902 | S. cerevisiae deletion strains, strain TSCII, stronger effect = lower value 0.911
